The results in this text go back to the supplement of paper PMC11417369.

± gives the standard deviation of the averaged measurements. Over roughly 25,000 sequences, “ln(normalized median fluorescence intensity)” has its median near 8.9; the highest 2% begin near 10. What follows is part of a selection rich in the highest values, with near analogues and random picks from the rest.

The subject of this test is PfAP2-LT AP2 domain (GST-tagged). Briefly: gcPBM binding intensity (ln(normalized median fluorescence intensity)); higher = stronger DNA binding. Summed up: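 Probes on an Agilent 4 × 180k array were primer-extended, double-stranded and 36 bp long, taken from intergenic genomic regions, with negative controls added. GST-tagged P. falciparum DNA-binding domains from E. coli, about 25 μg on average, were applied to the array for 1 h in 1× PBS containing 1% milk, 0.2 mg/ml BSA, 0.5% salmon testes DNA and 0.03% Triton X-100. Binding intensity, obtained after Alexa488 anti-GST antibody detection and a 488 nm scan, is the highest Masliner-normalised natural-log median intensity across replicate spots of either probe orientation.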
In the case of “TAATATTTTTTGTGTACACATATATATATATATATA [CACACA_site5504]”, the “gcPBM binding intensity (ln)” value came to 9.505 ± 0.064.

Consider “GATCTACATGAAAGGACACACAAATATATATATATA [CACACA_site84]”, for which the “gcPBM binding intensity (ln)” value worked out at 9.62 ± 0.35.

For “ATATATATATATATATGTACATATATTCGATTATTA [XGTACX_site557]”, the “gcPBM binding intensity (ln)” value amounted to 9.695 ± 0.035.

As to “ATATTTGCCCAAGATAGTACATATATATATATATAT [XGTACX_site7756]”, the “gcPBM binding intensity (ln)” value was determined as 9.74 ± 0.2.

Take “ACATATAAATTATATACACACAATAATATATATATA [CACACA_site1384]”: the “gcPBM binding intensity (ln)” value stood at 9.01 ± 0.39.

Take “TAAATTATCTTTTTATGTACTTATTTTTATTATTTT [XGTACX_site3158]”: the “gcPBM binding intensity (ln)” value is 8.73 ± 0.55.

Consider “TAATATATATTATTATGTACATATATTGATTCCTTG [XGTACX_site6830]”, for which the “gcPBM binding intensity (ln)” value was 8.85 ± 0.47.

For the sequence “TAATATAAAGAAAAGGAACACACAAATATATATATA [CACACA_site8049]”, the “gcPBM binding intensity (ln)” value was 9.04 ± 0.38.

In the case of “CACACCACCAACAAAAGTACATACATATATATATAT [XGTACX_site5781]”, the “gcPBM binding intensity (ln)” value was determined as 9.65 ± 0.14.

As for “TTTGTCATTTTATTATGTACTCAGCATATAGGGGGG [XGTACX_site505]”, the “gcPBM binding intensity (ln)” value was 10.3 ± 0.33.

As to “ATATATATATATAACACACGCAAAAAAATTAAATAA [CACACA_site1400]”, the “gcPBM binding intensity (ln)” value was determined as 9.16 ± 0.38.

As for “AAAAAAAAATTAAAAACACACATATAAATAAATATA [CACACA_site6845]”, the “gcPBM binding intensity (ln)” value is 8.76 ± 0.54.

For the sequence “ATTAATTATATATATACACACACATACACCCAAATA [CACACA_site9126]”, the “gcPBM binding intensity (ln)” value was determined as 9.66 ± 0.23.

For the sequence “TACACAAAAATAAACACACACACATATAAATAAATA [CACACA_site6599]”, the “gcPBM binding intensity (ln)” value was 9.76 ± 0.3.

Regarding “TATACAGATAAATACACACACATATATATATATATA [CACACA_site4178]”, the “gcPBM binding intensity (ln)” value came to 10.2 ± 0.33.

On to “AAAATACATAAACACACACACACACCGATATATATA [CACACA_site9186]”, for which the “gcPBM binding intensity (ln)” value amounted to 10.43 ± 0.092.

As for “CACCCATACACATACAAACACACATTCTATATATAT [CACACA_site1600]”, the “gcPBM binding intensity (ln)” value is 9.28 ± 0.46.

For “CATACATACAAACACACACACACACCGATATATATA [CACACA_site8952]”, the “gcPBM binding intensity (ln)” value is 10.29 ± 0.092.

As for “TTAGGTTATAAATACACACACAAAAGAAAAAAAAAA [CACACA_site5625]”, the “gcPBM binding intensity (ln)” value stood at 9.23 ± 0.55.

As for “TTATTACATAACAATATACACACTATTGATTAAAGA [CACACA_site2933]”, the “gcPBM binding intensity (ln)” value came to 8.68 ± 0.39.

On to “AAAAAAAACACGCGCACACACACACCCACCCACCGA [CACACA_site2206]”, for which the “gcPBM binding intensity (ln)” value is 10.32 ± 0.078.

In the case of “CTTACCAAAAAACACACACACACAAAATATATAAAT [CACACA_site1870]”, the “gcPBM binding intensity (ln)” value was found to be 10.1 ± 0.24.

Regarding “TGAACACCCACAAATACACACAAAAAAAATAAATAA [CACACA_site248]”, the “gcPBM binding intensity (ln)” value came to 9.28 ± 0.51.

As for “GATACATAGAAACACACACACATACATATATACATA [CACACA_site3438]”, the “gcPBM binding intensity (ln)” value was 9.92 ± 0.26.

In the case of “AAAAAAAAAAAAAAAAAAAAAAAAATATATATATAT [CACACA_negctrl_site436]”, the “gcPBM binding intensity (ln)” value worked out at 9.25 ± 0.27.

Turning to “AAAAAAAAAACATACACACACATATAGATTTATATG [CACACA_site6847]”, the “gcPBM binding intensity (ln)” value stood at 9.31 ± 0.35.

Turning to “GGACACCTTCAAAACACACATACAAATAAATAGAAA [CACACA_site3305]”, the “gcPBM binding intensity (ln)” value is 8.97 ± 0.54.

With “AACATATATAAATACACACACATATATATATGAAAT [CACACA_site4312]”, the “gcPBM binding intensity (ln)” value came to 9.51 ± 0.26.

Consider “TTACAAAAAAAAAGGCGCGGATGGGGGCAATAGCAA [CACACA_negctrl_site238]”, for which the “gcPBM binding intensity (ln)” value stood at 9.39 ± 0.45.

For “CATAAATACATACATACACACATATTTATATTTATA [CACACA_site7071]”, the “gcPBM binding intensity (ln)” value came to 9.16 ± 0.4.

Take “TCAAAGCACCCATACACACACATATATATATATATA [CACACA_site4317]”: the “gcPBM binding intensity (ln)” value stood at 10.2 ± 0.18.

In the case of “AAATATATTATAAATTGTACGTTTATATATATTATT [XGTACX_site5110]”, the “gcPBM binding intensity (ln)” value is 8.69 ± 0.47.

As to “TTTATTTCCTTTTTGTGTACATATATATGTAATTCA [XGTACX_site1718]”, the “gcPBM binding intensity (ln)” value amounted to 8.78 ± 0.53.

“TACAAACACCCATATACACACAAAAAAAAAATAAAA [CACACA_site5421]”: the “gcPBM binding intensity (ln)” value stood at 9.24 ± 0.49.

As to “CGCATACACGGACACACACACACATATATATATATA [CACACA_site4520]”, the “gcPBM binding intensity (ln)” value came to 10.23 ± 0.071.

Turning to “AATTAGCTCAAAGGTTGTACAAATATATTTTAATGG [XGTACX_site2352]”, the “gcPBM binding intensity (ln)” value was found to be 8.66 ± 0.48.

For “AGTATATATACACAAGGGGAATACATATACAAAATT [TGCATGCA_negctrl_site244]”, the “gcPBM binding intensity (ln)” value is 9.04 ± 0.46.

As for “GATATGTACTAATACACACACATATATATATATATA [CACACA_site1022]”, the “gcPBM binding intensity (ln)” value came to 10.2 ± 0.23.

“TACACAAGGGGAAAAATATATATATATATATATATA [TGCATGCA_negctrl_site217]”: the “gcPBM binding intensity (ln)” value amounted to 9.88 ± 0.028.

On to “AATTAAAATACAAATGTATGCATGTCTCATATAGAA [TGCATGCA_site822]”, for which the “gcPBM binding intensity (ln)” value was found to be 8.78 ± 0.43.

Turning to “CATACATACAAACACACACACATATATATATATATA [CACACA_site43]”, the “gcPBM binding intensity (ln)” value was determined as 10.16 ± 0.042.

With “AAAGGTATATATGTGTGTACATATATATATATATAT [XGTACX_site5629]”, the “gcPBM binding intensity (ln)” value was found to be 9.955 ± 0.0071.

As for “GGTAATTATTTTGGTTGTACTCAAATATATAATATT [XGTACX_site291]”, the “gcPBM binding intensity (ln)” value was 8.89 ± 0.23.

On to “TAATAAATAAATGACACACACACACGCAAAAAAAAA [CACACA_site7275]”, for which the “gcPBM binding intensity (ln)” value was found to be 9.94 ± 0.19.

Regarding “TACAGACATACATACACACATACATATATATATATA [CACACA_site1940]”, the “gcPBM binding intensity (ln)” value was 9.82 ± 0.34.

For the sequence “TATTAAACTTGACACACACACACACGCATATATAAA [CACACA_site6496]”, the “gcPBM binding intensity (ln)” value was determined as 10.1 ± 0.14.

In the case of “TTTATATTTAAATGCATGCACTTTCTATTTTTTTTT [GTGCAC_site9959]”, the “gcPBM binding intensity (ln)” value was 9.13 ± 0.53.

Turning to “GATAAATCATATATAACACACATATGAATATTACAA [CACACA_site1321]”, the “gcPBM binding intensity (ln)” value was determined as 8.98 ± 0.35.

Turning to “ATTTTTTTTAAACGAAGTACAATTTGTGCATTGGAA [XGTACX_site8109]”, the “gcPBM binding intensity (ln)” value is 8.45 ± 0.39.

Regarding “ACAAATAAATAAAAAACACACACAAATAAATAAATA [CACACA_site8708]”, the “gcPBM binding intensity (ln)” value turned out to be 9.57 ± 0.38.

As for “ATTTTAGATGAAAAAGCACACAACATATATATATAT [CACACA_site2295]”, the “gcPBM binding intensity (ln)” value came out at 9.44 ± 0.38.

With “ATAATTGTTTCTTTCTCCTTTTTATTTCATTTTAAA [CACACA_negctrl_site964]”, the “gcPBM binding intensity (ln)” value is 8.68 ± 0.41.

On to “CGTATTTATATAATTACACACCATATTATAATTATT [CACACA_site3760]”, for which the “gcPBM binding intensity (ln)” value amounted to 8.84 ± 0.44.

In the case of “GAACAAACAAAGAAAGAACACACATACACAATATAC [CACACA_site8918]”, the “gcPBM binding intensity (ln)” value came to 9.6 ± 0.38.

Turning to “TATATTAAGAAACACACACACATATATATATATATA [CACACA_site1609]”, the “gcPBM binding intensity (ln)” value was found to be 9.82 ± 0.23.

Regarding “CATATATAGATATATACACACATACATACATACATA [CACACA_site7748]”, the “gcPBM binding intensity (ln)” value is 9.3 ± 0.27.

For “TATATACATAAACACACACACACATATATATATATA [CACACA_site8707]”, the “gcPBM binding intensity (ln)” value turned out to be 9.89 ± 0.2.
